Compounds with a hit are over-represented: about 19% of the library has one in this group of screens.
HT1080 IDH1KD tx: HT-1080 IDH1 knockdown cell toxicity (counter line). HT-1080 IDH1 knockdown viability, ATP luminescence, 48 h. Potency, µM (series often up to 46.1 µM), for the others: at the top dose activity, negative = toxicity, usual class: cytotoxic. 2% of 360,000 active;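 note: potency is the fitted concentration of half-maximal effect; 0% = DMSO wells and -100% = cell-free medium wells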
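Assay cells: HT-1080 with IDH1 knockdown, 750 per well, RPMI/5% FBS. Exposure: 48 h at 37 °C following 2 h pre-incubation. Read: CellTiter-Glo luminescence; fitted concentration-response, curve class assigned.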
DT40 TDP1 no CPT: qHTS for Inhibitors of human tyrosyl-DNA phosphodiesterase 1 (TDP1): qHTS in cells in absence of CPT; DT40 Tdp1-/- hTDP1 cells, no CPT, ATP luminescence, 48 h; AID 686978, 2013; 15% of 420,000 active; Potency, µM (series often up to 46.2 µM), inactives show top-dose activity change, negative = growth inhibition, actives largely listed as inhibitors; note: potency is the fitted concentration of half-maximal effect; nearly all actives have a fitted effect of over 55% in size
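Seeded 400 DT40-hTDP1 cells/well (vehicle DMSO, no 20 nM CPT); pinned compounds; ≥48 hr at 37 °C; CellTiter-Glo luminescence as viability measure.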
ELG1 DNA repair: blocks ELG1-dependent DNA repair in HEK293T cells; 2.3% of 330,000 active; AID 504467; Potency, µM (top dose mostly 46.1 µM), for the others: at the top dose activity change, negative = inhibition, actives largely listed as inhibitors; HEK293T ELG1-luciferase reporter, luminescence, 16 h; DNA damage induced by 5-fluorouridine; note: potency is the fitted concentration of half-maximal effect; nearly all actives have a fitted effect of over 55% in size
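Step one: seed 2,000 cells per well. Step two: pin-transfer compound or DMSO alongside 5-fluorouridine. Step three: incubate 16 hr, 37 °C, 5% CO2. Step four: add ONE-Glo, wait 30 min, read luminescence.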
DT40 TDP1 CPT: growth inhibition of DT40 Tdp1-/-;hTDP1 cells with camptothecin (screen for TDP1 inhibitors). chicken DT40 Tdp1-/-;hTDP1 cells + 20 nM CPT, ATP luminescence, 48 h. Potency, µM (highest dose often 46.2 µM), for inactives: at the top dose activity change, negative = growth inhibition, actives largely listed as inhibitors. 12% of 420,000 active. AID 686979; note: potency is the fitted concentration of half-maximal effect; nearly all actives have a fitted effect of over 55% in size
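Cell growth measured by CellTiter-Glo luminescence after a minimum 48 h, 37 C compound exposure with 20 nM CPT in Tdp1-knockout DT40 cells stably expressing hTDP1, seeded 400/well; qHTS titration format.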
IL1B secr inh: inflammasome signaling inhibition, IL-1 beta readout; AID 743279; 4.7% of 360,000 active; activity change, % at 57.5 µM; THP-1 LPS/ATP IL-1B secretion, AlphaLISA, 16 h; stronger effect = lower value; in the data active = activity change below about -50%; inconclusive = mostly about -30% to -49%
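Secreted IL-1B measured by AlphaLISA bead assay after 16 h compound exposure of THP-1 cells; compounds (final up to 57.5 uM) added 1 h before LPS (250 ng/mL) and ATP (1.25 mM) stimulation; lower signal means less secretion.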
HT1080-NT tox: kills 2HG-producing HT-1080-NT fibrosarcoma cells. HT-1080-NT fibrosarcoma viability, CellTiter-Glo ATP luminescence, 48 h. Potency, µM (series often up to 46.1 µM), for the others: top-dose activity, negative = less viability, most hits filed as cytotoxic. 1.6% of 360,000 active. AID 686970;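 note: NT is the 2HG producing partner of a matched IDH1 knockdown line; potency is the fitted concentration of half-maximal effect; 0% = DMSO-treated cells and -100% = media-only wells without cells; nearly all actives have a fitted effect of over 55% in size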
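Viability of the 2HG-overproducing fibrosarcoma line after 48 hours of compound exposure at 37 degrees C was determined by luminescence with CellTiter-Glo, and concentration-effect curves were then fitted and categorized.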
* marks the source's active call; other numbers are inactive results. Unless noted, calls come from the whole dose curve; as a rule, active = well fitted curve in the direction sought with a large enough effect; inconclusive = small, poorly fitted or top-dose-only effect, or another doubt; inactive = no such curve, though single readings can be large; an effect the other way counts as inactive or inconclusive. Unless noted, % is set by controls: 0 for no effect and ±100 for the full control effect.

Screening CCCn1c(SCC(=O)N2CCN(c3ccc(OC)cc3)CC2)nc2c1c(=O)n(C)c(=O)n2C returned HT1080 IDH1KD tx -10.0%, DT40 TDP1 no CPT 16.4µM*, ELG1 DNA repair 20.6µM*, DT40 TDP1 CPT 18.4µM*, IL1B secr inh 57.1 and HT1080-NT tox -0.3%.
For O=C(CN1C=NS(=O)(=O)c2ccccc21)Nc1ccccc1F the results were DT40 TDP1 no CPT -15.9% and DT40 TDP1 CPT -9.6%.
For Cc1cc(NCc2ccccn2)n2nc(C)c(-c3ccccc3)c2n1 the results were HT1080 IDH1KD tx -13.8%, DT40 TDP1 no CPT 0.0461µM*, ELG1 DNA repair 23.1µM*, DT40 TDP1 CPT 0.0517µM*, IL1B secr inh -14.7 and HT1080-NT tox inconclusive.
Screening NC(c1csc(Nc2ccc(C(=O)NCCCO)cn2)n1)C1CCCCC1 (stereo unspecified) returned HT1080 IDH1KD tx inconclusive, DT40 TDP1 no CPT inconclusive, DT40 TDP1 CPT -44.3%, IL1B secr inh -15.0 and HT1080-NT tox -5.4%.
`Cn1cccc1C(NC(=O)c1ccccc1)C(Cl)(Cl)Cl` (stereo unspecified) gave HT1080 IDH1KD tx 0.0%, DT40 TDP1 no CPT inconclusive, ELG1 DNA repair 3.7%, DT40 TDP1 CPT inconclusive, IL1B secr inh 0.6 and HT1080-NT tox 0.3%.
Screening CCOc1ccc(C(=O)Nc2ccccc2C#N)cc1[N+](=O)[O-] returned HT1080 IDH1KD tx -6.1%, DT40 TDP1 no CPT inconclusive, ELG1 DNA repair inconclusive, DT40 TDP1 CPT 16.4µM*, IL1B secr inh -12.2 and HT1080-NT tox 0.0%.
CC1NS(=O)(=O)c2cc([N+](=O)[O-])ccc21 (stereo unspecified) was read as HT1080 IDH1KD tx 9.1%, DT40 TDP1 no CPT -21.8%, DT40 TDP1 CPT -5.5%, IL1B secr inh 16.5 and HT1080-NT tox 19.0%.
For O=C(O)CC1c2ccccc2CCN1C(=O)Nc1cc(Cl)ccc1Cl (stereo unspecified) the results were DT40 TDP1 no CPT 20.6µM* and DT40 TDP1 CPT 20.6µM*.
`CC[C@@]12C(=O)N(c3ccc(C)cc3)C(=O)N1[C@H](c1ccc(Br)cc1)[C@@H]1C(=O)N(C(C)(C)C)C(=O)[C@@H]12` gave HT1080 IDH1KD tx -6.0%, DT40 TDP1 no CPT inconclusive, ELG1 DNA repair -7.8%, DT40 TDP1 CPT 7.31µM*, IL1B secr inh inconclusive and HT1080-NT tox -14.9%.
COc1cccc(C2CC(c3cccs3)=NN2C(=O)CCC(=O)O)c1OC (stereo unspecified) was read as HT1080 IDH1KD tx 25.1%, DT40 TDP1 no CPT -12.2%, ELG1 DNA repair -3.6%, DT40 TDP1 CPT 21.0%, IL1B secr inh 25.4 and HT1080-NT tox 14.1%.
Cc1ccc(C)c(OCc2cc(C(=O)N3CCN(C4CCCCC4)CC3)no2)c1 was read as HT1080 IDH1KD tx -4.4%, DT40 TDP1 no CPT inconclusive, DT40 TDP1 CPT inconclusive, IL1B secr inh -10.7 and HT1080-NT tox -5.3%.
C=CC[C@@H](CC(=O)N[C@H](CO)Cc1ccccc1)C(=O)N[C@@H](COC(=O)[C@@H](CC=C)CC(=O)OC(C)(C)C)Cc1ccccc1 was read as HT1080 IDH1KD tx -6.7%, DT40 TDP1 no CPT inconclusive, ELG1 DNA repair inconclusive, DT40 TDP1 CPT 16.4µM*, IL1B secr inh -18.8 and HT1080-NT tox -3.6%.
For CC1CCCCN1C(=O)c1cccc(NC2=C(Cl)C(=O)N(Cc3ccccc3)C2=O)c1 (stereo unspecified) the results were HT1080 IDH1KD tx inconclusive, DT40 TDP1 no CPT inconclusive, ELG1 DNA repair 10µM*, DT40 TDP1 CPT inconclusive, IL1B secr inh -88.1* and HT1080-NT tox inconclusive.
For COc1cccc(N2CCN(C(=O)c3cccc(-n4c(C)nc5cccnc54)c3)CC2)c1 the results were DT40 TDP1 no CPT 16.4µM* and DT40 TDP1 CPT 11.6µM*.
For O=C(CCC(=O)N1CCOCC1)NCCc1ccc(Cl)cc1Cl the results were HT1080 IDH1KD tx -4.9%, DT40 TDP1 no CPT inconclusive, ELG1 DNA repair -3.2%, DT40 TDP1 CPT -11.9%, IL1B secr inh 6.8 and HT1080-NT tox 6.1%.
For CCOC(=O)N1CCC(N2Cc3cccc(C(=O)Nc4cc(F)ccc4F)c3C2=O)CC1 the results were HT1080 IDH1KD tx 2.7%, DT40 TDP1 no CPT inconclusive, ELG1 DNA repair inconclusive, DT40 TDP1 CPT inconclusive, IL1B secr inh 14.8 and HT1080-NT tox 0.5%.
`NC(Cc1ccccc1)c1csc(Nc2nccc(C(F)(F)F)n2)n1` (stereo unspecified) gave HT1080 IDH1KD tx inconclusive, DT40 TDP1 no CPT 20.6µM*, DT40 TDP1 CPT 16.4µM*, IL1B secr inh -12.2 and HT1080-NT tox inconclusive.
`Cc1ccc(C(=O)CSc2nnnn2-c2ccccc2)o1` gave HT1080 IDH1KD tx 6.3%, DT40 TDP1 no CPT 0.1%, ELG1 DNA repair -2.8%, DT40 TDP1 CPT 12.2%, IL1B secr inh 0.0 and HT1080-NT tox -2.2%.
For Cc1ccc(NC(=O)CCNS(=O)(=O)c2ccc(Br)s2)cc1 the results were HT1080 IDH1KD tx -13.0%, DT40 TDP1 no CPT inconclusive, ELG1 DNA repair 3.8%, DT40 TDP1 CPT -2.8%, IL1B secr inh inconclusive and HT1080-NT tox -23.2%.
`CCN(CC)CCOC(=O)c1c(C)oc2ccc(OC)cc12` gave HT1080 IDH1KD tx inconclusive, DT40 TDP1 no CPT -2.4%, ELG1 DNA repair inconclusive, DT40 TDP1 CPT -3.6%, IL1B secr inh -85.6* and HT1080-NT tox -18.1%.
Screening NC1=NC[C@@H](Cc2ccc(O)cc2)N1CCc1cccc2ccccc12 returned HT1080 IDH1KD tx 0.6%, DT40 TDP1 no CPT inconclusive, ELG1 DNA repair 11.0%, DT40 TDP1 CPT 18.4µM*, IL1B secr inh -5.3 and HT1080-NT tox -10.0%.
`CCOC(=O)c1c(-c2ccc(F)cc2)csc1NC(=O)CCN1CCOCC1` gave HT1080 IDH1KD tx 1.1%, DT40 TDP1 no CPT 20.6µM*, ELG1 DNA repair -10.0%, DT40 TDP1 CPT inconclusive, IL1B secr inh 6.6 and HT1080-NT tox 1.9%.
Cc1cc(N2CCOCC2)nc2ccc(NC(=S)NCCC(C)C)cc12 was read as HT1080 IDH1KD tx inconclusive, DT40 TDP1 no CPT 20.6µM*, ELG1 DNA repair inconclusive, DT40 TDP1 CPT 18.4µM*, IL1B secr inh -50.5* and HT1080-NT tox -6.9%.
For COc1ccc(OC)c(/C=C/C(=O)OCC(=O)NCc2ccccc2)c1 the results were HT1080 IDH1KD tx 15.5%, DT40 TDP1 no CPT -24.0%, ELG1 DNA repair -11.6%, DT40 TDP1 CPT -29.5%, IL1B secr inh 3.0 and HT1080-NT tox 4.4%.
Screening NC(c1csc(Nc2ccc(C(=O)c3ccccc3)cc2)n1)C1CCCCC1 (stereo unspecified) returned HT1080 IDH1KD tx 14.6µM*, DT40 TDP1 no CPT inconclusive, DT40 TDP1 CPT inconclusive, IL1B secr inh inconclusive and HT1080-NT tox inconclusive.

Screening data from PubChem BioAssay.
